Test results published in PubChem BioAssay (NCI).
This is part of a sample that, as a whole, favours compounds with a hit. Of some 83,000 tested, about 20% had one in any assay.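 Step 1: grow cells in 96-well plates. Step 2: add test compound at a single concentration. Step 3: incubate 48 h. Step 4: record percent growth.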 Unmarked numbers belong to inactive results. Activity calls are given as the source filed them. Rule for the calls: active = growth percent below 10; inactive = the rest.

Tested on: HL-60(TB) leukemia
Test: NCI-60 one-dose screen, 48 h (100 = growth as untreated, 0 = no growth, -100 = all killed)
Details: 10 µM unless noted

Compound	growth
O=S(=O)(Nc1ccc2ccccc2c1)c1ccc(-c2cnc(C3CC3)o2)cc1	-28% (active)
COc1cc(/C=C2\C(=O)Nc3ccccc32)cc(OC)c1O	1.88% (active)
COc1ccc(C(=O)c2cc3c(OC)c(OC)c(OC)cc3[nH]2)cc1	36.1%
Cc1nc2ccccc2c(/C=C/c2ccc(Br)cc2)c1C(=O)/C=C/c1ccccc1	2.74% (active)
CC12CC3CC1C(C(=O)O2)C3C(=O)O (stereo unspecified)	95.6%
CC1(C)C(=O)/C(=C\c2cccnc2)C[C@]2(C)[C@H]3CC=C4[C@@H]5C[C@@](C)(C(=O)O)CC[C@]5(C)CC[C@@]4(C)[C@]3(C)CC[C@@H]12	104%
CON=C1C[C@]2(C[C@@H]3C[C@@H](C/C=C(\C)C[C@@H](C)/C=C/C=C4\CO[C@@H]5[C@H](O)C(C)=C[C@@H](C(=O)O3)[C@]45O)O2)O[C@H](/C(C)=C/C(C)C)[C@H]1C	-43.6% (active)
CCN(CC)Cc1cc(Nc2ccnc3cc(Cl)ccc23)ccc1O	94.5%
CC(=O)OC1Oc2cc(C)c(C)cc2-c2oc(=O)c(-c3ccc(F)cc3)cc21 (stereo unspecified)	12.5%
Clc1ccc(C2=NN(c3ccc(Cl)cc3)C(c3cccc(Nc4ccnc5cc(Cl)ccc45)c3)C2)cc1 (stereo unspecified)	102%
C[C@@H](Oc1cc(-n2cnc3ccc(CN4CCN(C)CC4)cc32)sc1C(N)=O)c1ccccc1C(F)(F)F	-19.4% (active)
COc1ccc(-c2nn(-c3ccc(NC(=O)c4ccc(Cl)c(Cl)c4)cc3)cc2-c2ccncc2)cc1Cl	13.5%
O=Nc1ccc(O)cc1	77%
O=C1c2ccccc2C2(c3ccc(O)cc3)c3ccccc3Oc3cccc1c32 (stereo unspecified)	1.45% (active)
CCN(CC)CCCNCc1cc(-c2ccccc2)nc2cc(Cl)ccc12	14%
ClC1C2CC(c3ccccc32)C1Cl (stereo unspecified)	131%
CCOC(=O)c1[nH]cc2c1CCc1sc(Nc3ccccn3)nc1-2	75.9%
O=C1NC(=S)S/C1=C\N1N=C(c2ccc(Cl)cc2)CC1c1ccc(F)cc1 (stereo unspecified)	99.5%
Cc1c2c(cc[n+]1Cc1ccccc1)c1ccc(OCC3CCCCC3)cc1n2CC1CCCCC1	-53.4% (active)
CCC1CCc2nc3sc(C(=O)Nc4ccccc4C)c(N)c3cc2C1 (stereo unspecified)	2.97% (active)
CCN(CC)CCCC(C)Nc1cnc(C(=O)Nc2cccc3ccc(OC)nc23)cn1 (stereo unspecified)	72.4%
Cc1ccc(S(=O)(=O)NCC[C@@H]2C[C@H]2c2cc3ccccc3s2)cc1	112%
COc1ccc2c(c1)/C(=C\c1c[nH]c3ccc(F)cc13)C(=O)N2	88.3%
C(=N\Nc1nnn(Cc2ccccc2)n1)/c1ccccc1	5.57% (active)
Nc1c(Cl)cc(/C=C2\C=Cc3ccccc32)cc1Cl	104%
CC(=O)N1CCN(CCNC(=O)n2cc(-c3ccncc3)c(-c3ccc(O)c(Cl)c3)n2)CC1	106%

Compound	growth
COc1ccc(-c2nnc(N3CCN(C(=O)CN4CCN(c5ccc(OC)cc5)CC4)CC3)nc2-c2ccc(OC)cc2)cc1	-71.6% (active)
Cc1c([C@H](C(Cl)Cl)[C@H](O)[C@H]2C[C@H](C)C(=O)O2)ccc2c1C(=O)[C@H]1[C@H]2C[C@@H](Br)[C@@]23O[C@@H](CO[C@H]2O)CC13C (stereo partly specified)	-16.4% (active)
NC(=S)N/N=C(/CCN1CCCC1)CC(C1=C(O)C2=CCCCC2OC1=O)c1ccccc1 (stereo unspecified)	72.9%
Nc1c(C(=O)Nc2cccc(Br)c2)sc2nc3c(cc12)C(=O)CCC3	49.7%
O=C(Cn1nncc1CN1C(=O)CSC1=O)Nc1ccc(F)cc1	100%
N#Cc1cnc2cc(OC[C@H](O)CO)c(NC(=O)CC3CSSC3)cc2c1Nc1ccc(OCc2cccc(F)c2)c(Cl)c1	-83.4% (active)
Cc1ccc(CS/C(=C\c2ccc([N+](=O)[O-])cc2)C(=O)c2ccc(F)cc2)cc1	30.4%
O=C(NC1CCCCC1)C(c1cccs1)N(CCc1ccccc1)C(=O)c1ccco1 (stereo unspecified)	100%
O=C(Nc1ccc(F)cc1)Nc1ccc(Cl)c([N+](=O)[O-])c1	-15.6% (active)
Cc1ccc(F)cc1NC(=O)c1cc(Cl)ccc1Nc1ccccc1	51.6%
CN(C)c1nc(N)nc(Cn2c(-c3nonc3N)nc3ccccc32)n1	94.2%
NC(=O)/C=C/C(=O)c1c(Cl)cccc1Cl	-21.6% (active)
CCCCc1ccc(Nc2nnc(SCC(=O)NC(=O)NCC)s2)cc1	95.2%
CCOC(=O)c1cc2c(n1Cc1cc(OC)cc(OC)c1)-c1oncc1CCC2	5.41% (active)
C/C(=C\CCc1ccoc1)CC/C=C(\C)CCCN1CCC(CO)CC1	17.2%
Cc1ccc(S(=O)(=O)N(CCc2ccc(Cl)cc2)S(=O)(=O)c2ccc(C)cc2)cc1	85.3%
CSC1=N/C(=C\c2cccc(OCc3ccc(Cl)cc3)c2)C(=O)N1	77.8%
COc1ccc(C2c3ccc4ccccc4c3Oc3ncn(CCCn4ccnc4)c(=N)c32)cc1OC (stereo unspecified)	40.7%
CC(=O)CC(c1ccccc1)c1c(C)[nH]c2ccccc12 (stereo unspecified)	107%
NNc1ncnc2nc[nH]c12	35.3%
COc1ccc(Cn2cc3c(c2-c2cc(OC)c(OC)c(OC)c2)CCc2cnoc2-3)cc1N	5.54% (active)
Cc1ccc(C2CC(c3cccs3)=NN2c2ccc(S(N)(=O)=O)cc2)s1 (stereo unspecified)	88.4%
CCc1nc(N)nc(N)c1-c1ccc(Cl)cc1	51.3%
O=C1CCN2C(=O)Nc3ccccc3C2C1 (stereo unspecified)	94.5%
C1CCC(C(CC2CCCCN2)C2CCCCC2)CC1 (stereo unspecified)	11.1%
